From PubChem
ABCB6 inh 2 = ABCB6 transporter inhibitors, primary screen, K562-ABCB6 cells, flow cytometry, MLPCN library; 360,000 tested, 0.19% active; fluorescence ratio to DMSO, % at 10 µM; K562-ABCB6 porphyrin accumulation, 1 h; stronger effect = lower value; AID 602162, 2011; ATP-binding cassette sub-family B member 6 (Homo sapiens), Q9NP58;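 active = fluorescence ratio to DMSO below 75%, the collection mean minus 3 SD; inconclusive = too few cells collected in the well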;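 also: signal is porphyrin accumulated inside mitochondria; 100% equals median channel fluorescence of DMSO control wells; lower ratio means ABCB6 inhibition with less porphyrin fluorescence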
Exocytosis inh = LAMP-1 surface exposure blockers, TALL-104 cells – cell-based, flow cytometry, MLPCN library, primary screen; 360,000 tested, 0.66% active; TALL-104 LAMP-1 surface exposure; cells stimulated with thapsigargin and PMA; inhibition, % at 10 µM;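 active = inhibition above about 55%, limit read from the data; inconclusive = no clear call, values can overlap the other calls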
Myeloid diff 2 = induction of myeloid progenitor differentiation, primary screen, cell-based, flow cytometry, MLPCN library | ER-HoxA9 myeloid progenitors, lysozyme-GFP differentiation | calls only at 10 µM | 360,000 tested, 1% active | AID 624256, 2012;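 active = normalized GFP-positive differentiation at or above the plate's own cutoff, the solvent-only control mean plus 3 SD; inconclusive = no clear call, values can overlap the other calls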;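 also: cells exposed to compound for four days before flow analysis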
Myeloid diff CP1 = inducers of myeloid progenitor differentiation, confirmation, cell-based, GFP/Mac1 flow cytometry, cherry pick 01. shares compounds with Myeloid diff 2. ER-HoxA9 myeloid progenitors, GFP/Mac1 double-positive flow. calls only. 2,300 tested, 2% active;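 active = share of green or green-and-red cells above 9 and 9% in run 1 or 4 and 3% in run 2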
GFP autofluor = compound fluorescence in myeloid differentiation counter-screen | shares compounds with Myeloid diff 2 | ER-HoxA9 myeloid progenitors, no estrogen, GFP autofluorescence flow cytometry; vehicle wells 0%, positive control 100% | fluorescence response, % (test concentration not listed) | 2,300 tested, 7.4% active | AID 651707;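 active = over 5% cells positive for green fluorescent reporter, or over 2% positive for both it and APC stain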;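 also: range taken on the double positive population between DMSO and positive control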
An asterisk follows results filed as active; i = inactive; ? = inconclusive; · = not tested or not shown; + = active, no number; ! = not active in a repeat. A selection: hits, their analogues and other compounds. The true share with any hit is near 1.8%.

SMILES	ABCB6 inh 2	Exocytosis inh	Myeloid diff 2	Myeloid diff CP1	GFP autofluor
CCOC(=O)c1ccc(NC(=O)C2CCN(C(=O)c3ccc(OC)c(OC)c3)CC2)cc1	87	-1	i	i	0
CN1CCN(C(=O)c2ccc(-c3ccc(F)c(F)c3)c3ccoc23)CC1	82	5	i	·	·
Cc1ccc(NC2=CC(=O)C(=O)c3ccccc32)c(C)c1	102	-2	+	i	3.1*
CCOC(=O)N1CCN(C(=O)COC(=O)c2oc3ccc(OC)cc3c2C)CC1	97	-13	i	·	·
CCc1ccc(N(CC(=O)NC(C)C)C(=O)CCC(=O)Nc2ccccn2)cc1	94	0	·	·	·
CCCCN(CCCC)S(=O)(=O)c1ccc(NS(=O)(=O)c2ccc(NC(C)=O)cc2)cc1	112	9	i	·	·
O=C(CSc1nnnn1-c1ccc(F)cc1)Nc1ccc(N2CCOCC2)c(Cl)c1	97	-2	+	i	0
CC1Nc2ncnc(N3CCc4ccccc4C3)c2N(Cc2ccc(Br)cc2)C1=O (stereo unspecified)	100	8	+!	i	0
CCCCn1c(N)c(N(CC(C)C)C(=O)c2ccc(-c3ccc(Cl)cc3)o2)c(=O)[nH]c1=O	97	0	i	·	·
CNc1ccccc1C(C)(C)c1cc(-c2cccc([N+](=O)[O-])c2)no1	134	-5	i	·	·
O=C1NN(c2ccccc2)C(=O)C1=Cc1ccccc1O	97	-1	i	·	·
CC(=O)Nc1ccc(S(=O)(=O)NCC(=O)OCC(=O)N2CC(C)OC(C)C2)cc1 (stereo unspecified)	101	-2	i	·	·
COc1ccc(CCN2C(=O)CS/C2=N\NC(=O)c2ccc(C(C)(C)C)cc2)cc1OC	98	1	i	i	0
COc1cccc(-c2ccc(NC(=O)C3CCCN(Cc4cccc(C)n4)C3)cc2)c1 (stereo unspecified)	94	10	i	i	0
Cc1ccc(NS(=O)(=O)c2ccc3c(c2)C(=O)c2ccccc2C3=O)c(C)c1	98	0	i	·	·
O=C(/C=C\c1ccc2c(c1)OCO2)Nc1c2c(nn1-c1ccc(Cl)cc1)CSC2	100	1	i	i	0
COc1ccc(NC(=O)CN2C(=O)/C(=C3\SC(=S)N(CCC(=O)O)C3=O)c3ccccc32)cc1	96	1	i	·	·
COc1ccccc1N1C(=O)S/C(=C\c2ccc(C)s2)C1=O	149	5	i	i	2
CCOc1ccc(C(=O)NCC(=O)OCc2c(F)cccc2Cl)cc1OCC	94	1	i	i	0
COc1ccc(CC(NC(C)=O)C(=O)NC2CCN(C(=O)c3cnccn3)CC2)cc1 (stereo unspecified)	95	1	i	i	0
Cc1ccc(C)c(C(=O)Cn2ncc(Cl)c(Cl)c2=O)c1	100	13	?	·	·
CCOC(=O)C1=NN(C(=O)c2ccc(OC)cc2)C(O)(c2ccc(Cl)cc2)C1 (stereo unspecified)	96	0	+	i	0
C=CCn1c(N)cc(=O)nc1SCC(=O)NC(C)c1ccccc1 (stereo unspecified)	99	-4	i	i	0
CN1/C(=C\C=N\NC(=O)c2cccnc2)C(C)(C)c2ccccc21	121	2	i	·	·
CCOC(=O)c1c(-c2ccc(OC)cc2)csc1NC(=O)CSc1ncnc2sccc12	95	-10	i	i	1
SMILES	ABCB6 inh 2	Exocytosis inh	Myeloid diff 2	Myeloid diff CP1	GFP autofluor
Cc1ccc(S(=O)(=O)N2CCC(C(=O)Nc3ccc(S(=O)(=O)N4CCOCC4)cc3)CC2)cc1	93	2	i	·	·
S=C(NCCCN1CCOCC1)NCCCN1CCOCC1	100	-5	i	·	·
CCOC(=O)C(CC(=O)c1ccccc1)CC(=O)c1ccccc1	95	-4	i	·	·
Cc1cccc(NC(=O)C(Cc2ccccc2)n2cccc2)c1 (stereo unspecified)	97	3	i	·	·
Nc1ccc(Sc2nnnn2-c2ccccc2)c(Cl)c1	98	1	i	·	·
N#Cc1ccccc1NC(=O)CSc1nnc(-c2ccncc2)o1	100	0	i	·	·
CC(C)CN(CC(C)C)c1nn[nH]n1	96	0	i	·	·
